Screens from PubChem.
GLP1R cytotox: cytotoxicity in counter-screen for GLP-1R inverse agonists; HEK293 cAMP-luciferase reporter cells, luminescence, 24 h; Potency, µM (top dose mostly 38.3 µM), without a hit: at the top dose activity change, negative = inhibition, hits mostly inhibitors; 410,000 tested, 0.13% active;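 note: loss of luciferase light is scored as toxicity; % is set by controls: 0 for no effect and ±100 for the full control effect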
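Step one: seed cells (200 cells/uL, DMEM with 10% Nu serum, 1% pen-strep). Step two: 12-hour incubation at 37 deg C. Step three: pin 23 nL compound, incubate 24 hr. Step four: add luciferase reagent, read luminescence 12 min later.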
Gal4-VP16 FLuc: counter-screen for ROR gamma inhibitors: Gal4-VP16 reporter; Drosophila S2 Gal4-VP16 UAS-luciferase, luminescence, 20 h; Potency, µM (top dose mostly 53.6 µM), inactives show top-dose activity, negative = inhibition, usual class: inhibitors; 310,000 tested, 3.5% active;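 note: Gal4-VP16 expression switched on by copper sulfate through the metallothionein promoter; % is set by controls: 0 for no effect and ±100 for the full control effect; nearly all actives have a fitted effect of over 50% in size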
RORg inh: ROR gamma (mouse) transcription inhibition; P51450; Drosophila S2 Gal4-RORgamma UAS-luciferase reporter, 20 h; Potency, µM (doses to about 53.6 µM), for inactives: at the highest dose activity change, negative = inhibition, most hits filed as inhibitors; 310,000 tested, 5.4% active; note: % is set by controls: 0 for no effect and ±100 for the full control effect; nearly all actives have a fitted effect of over 60% in size
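Drosophila S2 cells stably expressing Gal4-DBD/mouse RORγ fusion under metallothionein promoter plus UAS-luciferase; compound 1 h, then 700 uM CuSO4 induction for 20 h at ambient temperature; inhibition read as reduced luminescence.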
GLP-1R inv ag: acts as inverse agonist at human GLP-1 receptor | P43220 | 410,000 tested, 1.6% active | Potency, µM (series often up to 38.3 µM), for the others: at the top dose activity change, negative = inhibition, most hits filed as inhibitors | HEK293 GLP-1R CRE-luciferase, luminescence, 24 h; GLP-1R form is constitutively active; note: % is set by controls: 0 for no effect and ±100 for the full control effect; nearly all actives have a fitted effect of over 55% in size
Target sequence (P43220 whole entry, looked up): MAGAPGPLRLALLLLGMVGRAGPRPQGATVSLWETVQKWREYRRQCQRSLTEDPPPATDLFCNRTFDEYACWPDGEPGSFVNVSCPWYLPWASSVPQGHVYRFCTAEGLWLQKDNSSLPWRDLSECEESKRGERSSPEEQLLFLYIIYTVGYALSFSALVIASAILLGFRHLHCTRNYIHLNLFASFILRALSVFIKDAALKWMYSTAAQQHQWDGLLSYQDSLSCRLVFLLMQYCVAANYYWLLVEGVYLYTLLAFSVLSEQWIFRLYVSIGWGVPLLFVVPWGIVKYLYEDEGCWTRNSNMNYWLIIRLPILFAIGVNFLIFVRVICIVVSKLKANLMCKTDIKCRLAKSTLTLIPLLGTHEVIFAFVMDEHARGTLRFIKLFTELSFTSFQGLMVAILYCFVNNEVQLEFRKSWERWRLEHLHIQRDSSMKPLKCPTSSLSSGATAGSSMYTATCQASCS
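Inverse agonism was detected as reduced cAMP-driven luciferase luminescence after 24 h compound treatment. The cells were HEK293 clones expressing constitutively active human GLP-1R with the reporter. Reporter-only and GPR119 cell lines served as counterscreen controls.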
GLP-1R agonist: agonists of human GLP-1 receptor. HEK293 GLP-1R CRE-luciferase, luminescence, 4-6 h; cells express a hypersensitive GLP-1R form. 380,000 tested, 0.007% active. AID 624172. Potency, µM (highest dose often 45.6 µM), for the others: at the highest dose activation, hits mostly activators. P43220; note: % of control where 0% means no effect
* marks the source's active call; other numbers are inactive results; ? = inconclusive; nt = no result given; [ ] = dose if it differs, or a comment. Compounds with a hit are over-represented: about 5.9% of the library has one in this group of screens. Calls come from the whole dose curve; as a rule, active = well fitted curve in the direction sought with a large enough effect; inconclusive = small, poorly fitted or top-dose-only effect, or another doubt; inactive = no such curve, though single readings can be large; an effect the other way counts as inactive or inconclusive. Potency is the fitted concentration of half-maximal effect.

SMILES	GLP1R cytotox	Gal4-VP16 FLuc	RORg inh	GLP-1R inv ag	GLP-1R agonist
Oc1cccc2ccc(/C=C/c3ccccc3Cl)nc12	-0.4%	4.47µM*	3.98µM*	-3.3%	8.0%
CC(=O)N1CCCc2cc(S(=O)(=O)N3CCCC(C(=O)Nc4ccc(F)cc4F)C3)ccc21 (configuration not stated)	6.8%	nt	nt	0.5%	nt
Cn1cccc1-c1cc2n(n1)CCC(=O)N2CCCC(=O)NCc1ccc(F)cc1	-2.9%	nt	nt	-18.7%	nt
C=CCN(C)NC(=S)Nc1ccccc1	1.9%	10µM*	5.01µM*	-0.3%	2.7%
COc1ccccc1C(=O)NNC1=C(C(=O)C(F)(F)F)CCC1	-12.4%	5.01µM*	0.562µM*	?	8.9%
Fc1ccc(-n2c(-c3ccc4c(c3)OCO4)n[nH]c2=S)cc1Cl	-26.3%	?	?	-2.5%	2.2%
N=c1c2c(-c3ccccc3)c(-c3ccccc3)n(Cc3ccccc3)c2ncn1CCCn1ccnc1	10µM*	10µM*	10µM*	7.94µM*	-56.1%
Cc1cc(C)c2oc(-c3cccc(NC(=O)COc4ccc([N+](=O)[O-])cc4)c3)nc2c1	-4.0%	nt	nt	4.3%	nt
O=C(Nc1nnc(-c2ccco2)o1)c1ccc(Br)s1	0.0%	nt	nt	-28.0%	-3.2%
N/C(=N\OC(=O)Cc1cccc2ccccc12)c1ccccn1	?	-15.8%	34.1%	?	23.8%
CN(C)c1ccc(Nc2nc(N)c3ccccc3n2)cc1	-11.8%	3.55µM*	?	2µM*	-3.9%
COc1ccc2c(c1)-c1nc(/N=C/c3c(O)ccc4ccccc34)sc1CC2	-12.5%	?	15.8µM*	1.7%	-3.6%
Cc1cc(C(=O)N/N=C\c2cc(C(C)(C)C)ccc2O)n[nH]1	87.9%	5.62µM*	2.24µM*	?	-3.8%
O=C(Nc1cccc(C(F)(F)F)c1)Nc1cc(Cl)ccc1C(=O)O	nt	-4.5%	27.2%	nt	nt
Cc1ccc(C(C)C)cc1S(=O)(=O)NCc1ccccn1	-8.0%	?	14.1µM*	9.6%	-1.2%
O=C1N(Cc2cccc(Cl)c2)C[C@@H]2C[C@@H](c3cccc4cccnc34)N3CCC[C@@]123	-11.9%	5.6%	-13.9%	?	5.1%
COCCn1c(=S)[nH]c2sc3c(c2c1=O)CCCC3	-9.7%	2.24µM*	3.98µM*	44.5%	-4.0%
CC(C)NC(=O)C1CCN(c2nc3ccccc3nc2C(F)(F)F)CC1	1.7%	nt	nt	2.3%	nt
Cc1ccc(-n2ncc3c(Nc4cccc(C(F)(F)F)c4)ncnc32)cc1C	-1.1%	nt	nt	?	nt
O=C1CCC[C@@H]2C[C@@]3(C[C@@H]4CCN1[C@H]24)Nc1cc(Cl)c(Cl)cc1NC3=NCc1ccccc1	-27.8%	nt	nt	10µM*	0.9%
CCN1CCN(c2ncc3c(n2)CCN(Cc2ccc(C)s2)C3)CC1	-1.5%	nt	nt	?	nt
COc1ccc(OC)c(CCNC(=O)CCn2c(=O)c3cccn3c3cccnc32)c1	4.8%	nt	nt	6.1%	nt
Cc1ccccc1OCCn1c(C)nc2ccccc21	1.8%	7.94µM*	1.4%[1.91 µM]	?	16.5%
C/C(=N\Nc1ccc(Cl)c(C(=O)O)c1)c1ccccn1	18.0%	22.1%	?	50.5%	-0.2%
CC(=O)c1ccc(-c2cc(C3C4C=CCC(C)C4C(=O)N3Cc3ccccc3)ccc2F)cc1 (configuration not stated)	nt	2.4%	-16.3%	nt	nt
SMILES	GLP1R cytotox	Gal4-VP16 FLuc	RORg inh	GLP-1R inv ag	GLP-1R agonist
CCCCCC(=O)/C=C/[C@H]1[C@H](O)CC(=O)[C@@H]1C/C=C\CCCC(=O)O	nt	-6.5%	?	nt	nt
O=[N+]([O-])c1ccc(/C=C2\CCC(C3=CCCC3)=C2N2CCOCC2)cc1	-7.3%	3.98µM*	?	4.5%	-2.0%
N#Cc1ccccc1/C=N/Nc1nc(-c2ccccc2)c2cc(Cl)ccc2n1	14.4%	1.1%	-29.8%	30.7%	1.1%
CCC(=O)Nc1nc(-c2ccc3c(c2)OCCO3)cs1	-3.0%	?	?	-25.3%	-2.2%
S=c1[nH]nc(-c2ccco2)n1/N=C/c1ccccc1Cl	-13.1%	22.4µM*	3.16µM*	21.4%	-4.4%
COc1ccc(CNC(=S)NCc2ccc(Cl)cc2)cc1OC	-7.2%	22.4µM*	?	?	3.8%
C=CCOC(=O)N[C@@H](CC(C)C)/C(C(=O)OC)=C(\C)NCc1ccccc1	nt	-0.7%	-13.3%	nt	nt
Cn1c(N)c(C(=O)CSc2nc3ccccc3c(=O)n2Cc2ccccc2)c(=O)n(C)c1=O	2.0%	-1.1%	-35.5%	13.8%	10.1%
Cc1ccc(S(=O)(=O)N[C@H]2COC(=O)C/C=C\[C@@H](C)COC(=O)C/C=C\[C@@H]2C)cc1	nt	-3.4%[10 µM]	19.9%[10 µM]	nt	nt
CCOc1ccccc1NC(=S)Nc1ncccc1C	?	7.08µM*	7.08µM*	?	21.0%
COc1cc(C(=O)N/N=C/c2sccc2C)cc(OC)c1OC	?	?	20µM*	?	18.8%
CN1CCc2cc3c(cc2C(=O)Cc2ccc4c(c2C1)OCO4)OCO3	nt	-6.7%	-17.0%	nt	nt
FC(F)(F)c1cc(CCN2C(=S)NC[C@@H]2c2ccccc2)cc(C(F)(F)F)c1	-4.2%	11.2µM*	5.62µM*	?	-4.8%
C=CCOc1ccc(C2N3CC4(CC)CN2CC(CC)(C3)C4=O)cc1 (configuration not stated)	-1.1%	-1.3%	-4.3%	11.2µM*	4.6%
CC(/C=C/C=C/c1ccccc1)=N/NC(=O)C(O)c1ccccc1 (configuration not stated)	-11.3%	-9.7%	-40.7%	-20.0%	12.3%
CCC(C)NC(=O)Cn1c(=O)n(Cc2ccc(C(=O)NCCCOC)cc2)c(=O)c2ccccc21 (configuration not stated)	1.1%	nt	nt	9.4%	0.2%
COC(=O)c1ccccc1OCCCOc1ccc(C=O)cc1OC	-10.9%	10µM*	8.91µM*	0.6%	?
NNc1nc2cccnc2n(CCNc2ncc(C(F)(F)F)cc2Cl)c1=O	23.3%	2.2%	10µM*	45.9%	6.2%
CCCCN(CC)S(=O)(=O)c1ccc(C(=O)Nc2nnc(-c3ccccc3Cl)o2)cc1	nt	0.794µM*	?	nt	nt
NC(=O)C1CC2(NC(=O)NC2=O)c2cc(F)ccc2O1 (configuration not stated)	nt	3.9%	2.7%	nt	5.9%
CN(C)/C=N/C(=S)Nc1ccc(Cl)cc1Cl	1.5%	4.8%[10 µM]	12.6µM*	2.9%	10.6%
CC(C)(C)c1ccc(OCC(=O)NCc2ccco2)c(Br)c1	-11.0%	-14.7%	?	?	17.2%
